Bioassay records as filed in PubChem BioAssay.
ELG1 repair inh: qHTS screen for small molecules that inhibit ELG1-dependent DNA repair in human embryonic kidney (HEK293T) cells expressing luciferase-tagged ELG1 | Potency, µM (titrated, usually from 46.1 µM), inactives show at the highest dose activity change, negative = inhibition, hits mostly inhibitors | 330,000 tested, 2.3% active | HEK293T ELG1-luciferase reporter, luminescence, 16 h; DNA damage induced by 5-fluorouridine | AID 504467, 2011; also: % is scaled to controls: 0 for no effect and ±100 for the full control effect; nearly all actives have a fitted effect of over 55% in size
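Reporter activity after DNA damage by 5-fluorouridine is monitored. Compound-treated cells incubate 16 hr at 37 °C, then ONE-Glo is added for 30 min before luminescence reading.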
SW480 rereplic: A quantitative high throughput screen for small molecules that induce DNA re-replication in SW480 colon adenocarcinoma cells | SW480 DNA re-replication, Hoechst DNA content imaging, 48 h | Potency, µM (top dose mostly 46.1 µM), for inactives: at the top dose re-replication activation, hits mostly activators | 340,000 tested, 1.8% active; also: % of control where 0% means no effect; nearly all actives have a fitted effect of over 55% in size
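Quantitative HTS format with DMSO vehicle controls; 48 hr drug incubation at 37 C, then 40 min Hoechst staining and scanning imager measurement at 405 nm excitation.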
KB-3-1 cytotox: qHTS assay for MDR1-selective chemotherapeutics: Primary screen using the parental adenocarcinoma cell KB-3-1 | KB-3-1 viability, CellTiter-Glo ATP luminescence, 72 h | Potency, µM (doses to about 46.1 µM), usual class: cytotoxic | 400,000 tested, 1.4% active | AID 1347075, 2019; also: % is scaled to controls: 0 for no effect and ±100 for the full control effect; nearly all actives have a fitted effect of over 60% in size
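Cells are dispensed, compounds pinned in, plates held at 37 °C for 72 h, then CellTiter-Glo is added and luminescence read after 10 minutes. Cell line: parental KB-3-1 in phenol-red-free DMEM, 10% FBS.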
MCF10A rerep: A quantitative high throughput screen for small molecules that induce DNA re-replication in MCF 10a normal breast cells. Potency, µM (series often up to 46.1 µM), without a hit: at the top dose activity, positive = re-replication, most hits filed as activators. MCF 10A DNA re-replication, Hoechst nuclear intensity, 48 h. AID 624296, 2012. 350,000 tested, 2.9% active; also: % of control where 0% means no effect; nearly all actives have a fitted effect of over 50% in size
KB-V1 MDR tox: qHTS assay for MDR1-selective chemotherapeutics: Primary screen using the drug-selected MDR subline cells KB-V1 | KB-V1 MDR cells viability, CellTiter-Glo, 72 h | Potency, µM (titrated, usually from 46.1 µM), actives largely listed as cytotoxic | 400,000 tested, 3.4% active | AID 1347076, 2019; also: % is scaled to controls: 0 for no effect and ±100 for the full control effect; nearly all actives have a fitted effect of over 60% in size
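Compound-treated KB-V1 multidrug-resistant cells, 72 h, 37 degrees C; viability by CellTiter-Glo. Fitted qHTS curves give the values.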
ELG1 FLuc counter: qHTS screen for small molecules that inhibit ELG1-dependent DNA repair: Hit Confirmation in Cell-Based Luciferin Assay; shares compounds with ELG1 repair inh; cell-free firefly luciferase luminescence counter-screen, ViewLux; Potency, µM (doses to about 46.1 µM), for inactives: top-dose activity change, negative = inhibition, hits mostly inhibitors; 350 tested, 3% active; also: % is scaled to controls: 0 for no effect and ±100 for the full control effect
ELG1-Luc inh: HTS assay for small molecules that inhibit ELG1-dependent DNA repair in human embryonic kidney (HEK293T) cells expressing luciferase-tagged ELG1: Hit Confirmation; HEK293T ELG1-luciferase levels, luminescence; cells co-treated with 5-fluorouridine; Potency, µM (top dose mostly 46.1 µM), without a hit: at the highest dose activity change, negative = inhibition, actives largely listed as inhibitors; shares compounds with ELG1 repair inh; 670 tested, 68% active; also: % is scaled to controls: 0 for no effect and ±100 for the full control effect; nearly all actives have a fitted effect of over 55% in size
ELG1-Luc MMS: inhibits ELG1-dependent repair under MMS stimulation in HEK293T cells; 670 tested, 53% active; HEK293T luciferase-tagged ELG1 level, MMS stimulated; Potency, µM (series often up to 46.1 µM), for inactives: top-dose activity change, negative = inhibition, hits mostly inhibitors; shares compounds with ELG1 repair inh; AID 624249; also: % is scaled to controls: 0 for no effect and ±100 for the full control effect; nearly all actives have a fitted effect of over 60% in size
ELG1 5FU viab: qHTS screen for small molecules that inhibit ELG1-dependent DNA repair: Hit Confirmation with 5FU Viability; shares compounds with ELG1 repair inh; cell viability with 5-FU, ELG1-dependent repair; Potency, µM (highest dose often 46.1 µM), for inactives: at the top dose activity change, negative = viability loss, most hits filed as cytotoxic; 670 tested, under 10 active; AID 624250, 2012;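 also: ELG1-luc HEK293T cells cotreated with 5-fluorouridine at 10 µM final; viability measured 16 h after compound addition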
ELG1 MMS viab: qHTS screen for small molecules that inhibit ELG1-dependent DNA repair: Hit Confirmation with MMS Viability | shares compounds with ELG1 repair inh | Cell viability with MMS, ELG1-dependent DNA repair | Potency, µM (series often up to 46.1 µM), for inactives: top-dose activity change, negative = viability loss, actives largely listed as cytotoxic | 670 tested, 33% active | AID 624251, 2012;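 also: ELG1-luc HEK293T cells co-treated with 10 µM MMS; viability read 16 h after compound addition; % is scaled to controls: 0 for no effect and ±100 for the full control effect; nearly all actives have a fitted effect of over 60% in size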
Cell viab unstim: qHTS screen for small molecules that inhibit ELG1-dependent DNA repair: Hit Confirmation with Unstimulated Viability Assay; shares compounds with ELG1 repair inh; cell viability counter-screen, unstimulated, luminescence; Potency, µM (titrated, usually from 45.9 µM), for inactives: top-dose activity change, negative = loss of viability, hits mostly cytotoxic; 900 tested, 8% active; AID 624252, 2012;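 also: compound exposure lasted 16 hours before reading; % is scaled to controls: 0 for no effect and ±100 for the full control effect; nearly all actives have a fitted effect of over 55% in size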
FLuc enzyme: qHTS screen for small molecules that inhibit ELG1-dependent DNA repair: Hit Confirmation in Biochemical Luciferin Assay. Potency, µM (titrated, usually from 57.5 µM), inactives show at the top dose activity, negative = inhibition, hits mostly inhibitors. shares compounds with ELG1 repair inh. AID 624253, 2012. purified firefly luciferase, luminescence counter-screen. 350 tested, 10% active; also: % is scaled to controls: 0 for no effect and ±100 for the full control effect
Active calls of the source: *; i = inactive; u = inconclusive; x = no result given. In the library only some 8.2% were active in any assay of this set; here they are far more common. Calls follow the shape of the dose curve; as a rule, active = well fitted curve in the direction sought with a large enough effect; inconclusive = small, poorly fitted or top-dose-only effect, or another doubt; inactive = no such curve, though single readings can be large; an effect the other way counts as inactive or inconclusive. Potency is read from the fitted curve at half-maximal effect.

SMILES	ELG1 repair inh	SW480 rereplic	KB-3-1 cytotox	MCF10A rerep	KB-V1 MDR tox	ELG1 FLuc counter	ELG1-Luc inh	ELG1-Luc MMS	ELG1 5FU viab	ELG1 MMS viab	Cell viab unstim	FLuc enzyme
COc1ccc(-c2nnc3ccc(SCC(=O)Nc4nc5ccc(C)cc5s4)nn23)cc1OC	u	4%	i	-8%	i	2%	0.32µM*	4%	u	-2%	28µM*	-6%
O=C1CCN(Cc2ccccc2)C=C1c1ccc2ccccc2c1	u	-3%	i	-14%	i	x	x	x	x	x	-2%	x
Cc1cc(=O)n(C(C)C(=O)NCc2ccccc2Cl)c2c1c(C)nn2-c1ccccc1 (centres undefined)	x	x	i	x	i	x	x	x	x	x	x	x
O=C(Nc1ccccc1)c1nc[nH]c1C(=O)NCCNC(=O)c1[nH]cnc1C(=O)Nc1ccccc1	2.3µM*	6%	i	u	i	x	5µM*	4.4µM*	-1%	u	16µM*	x
COc1ccc(C(=O)c2ccccc2)c2c(O)ccc(C(=O)c3ccccc3)c12	u	6%	u	u	u	x	5µM*	1.6µM*	-3%	2.2µM*	u	x
CCN1C(=O)[C@@H]2[C@@H](c3ccc(-c4ccc(Cl)c(Cl)c4)cc3)N3CCC[C@@]3(C(=O)OC)[C@@H]2C1=O	2.3µM*	4%	i	18%	u	x	6.3µM*	8.9µM*	u	10µM*	u	x
